The list is not random: actives were taken first. Their share in the collection is about 19%.
TDP1 cell noCPT: qHTS for Inhibitors of human tyrosyl-DNA phosphodiesterase 1 (TDP1): qHTS in cells in absence of CPT; DT40 Tdp1-/- hTDP1 cells, no CPT, ATP luminescence, 48 h; Potency, µM (top dose mostly 46.2 µM), usual class: inhibitors; 420,000 tested, 15% active; further: nearly all actives have a fitted effect of over 55% in size
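Seeded 400 DT40-hTDP1 cells/well (vehicle DMSO, no 20 nM CPT); pinned compounds; ≥48 hr at 37 °C; CellTiter-Glo luminescence as viability measure.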
HT1080 IDH1KD tx: kills HT-1080 cells with IDH1 knockdown. HT-1080 IDH1 knockdown viability, ATP luminescence, 48 h. Potency, µM (titrated, usually from 46.1 µM), most hits filed as cytotoxic. 360,000 tested, 2% active. AID 686971
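Assay cells: HT-1080 with IDH1 knockdown, 750 per well, RPMI/5% FBS. Exposure: 48 h at 37 °C following 2 h pre-incubation. Read: CellTiter-Glo luminescence; fitted concentration-response, curve class assigned.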
KB-V1 cytotox: KB-V1 MDR subline cytotoxicity. KB-V1 MDR cells viability, CellTiter-Glo, 72 h. 400,000 tested, 3.4% active. Potency, µM (doses to about 46.1 µM), usual class: cytotoxic; further: nearly all actives have a fitted effect of over 60% in size
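Potencies derive from concentration-effect curves fitted to normalized luminescence (CellTiter-Glo) of KB-V1 cells treated for 72 h at 37 degrees C in phenol-red-free DMEM containing 10% FBS.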
HT1080NT lethal: kills 2HG-producing HT-1080-NT fibrosarcoma cells; HT-1080-NT fibrosarcoma viability, CellTiter-Glo ATP luminescence, 48 h; 360,000 tested, 1.6% active; Potency, µM (series often up to 46.1 µM), usual class: cytotoxic;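 further: NT is the 2HG producing partner of a matched IDH1 knockdown line; nearly all actives have a fitted effect of over 55% in size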
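Compounds were tested in concentration-response format on HT-1080-NT cells for 48 hours at 37 degrees C. Cell viability came from CellTiter-Glo luminescence; curves were classified by r2, response magnitude and activity.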
KB-3-1 cytotox: KB-3-1 parental cell cytotoxicity. KB-3-1 viability, CellTiter-Glo ATP luminescence, 72 h. Potency, µM (doses to about 46.1 µM), most hits filed as cytotoxic. 400,000 tested, 1.4% active. AID 1347075; further: nearly all actives have a fitted effect of over 60% in size
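Cytotoxicity measured as CellTiter-Glo luminescence after 72 h at 37 C. Compound titrations were pinned onto drug-naive KB-3-1 parental adenocarcinoma cells grown in DMEM with 10% FBS, and normalized data fitted to concentration-response curves.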
TDP1 cell CPT: DT40-hTDP1 cell growth loss with CPT; 420,000 tested, 12% active; chicken DT40 Tdp1-/-;hTDP1 cells + 20 nM CPT, ATP luminescence, 48 h; Potency, µM (top dose mostly 46.2 µM), usual class: inhibitors; further: nearly all actives have a fitted effect of over 55% in size
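Chicken DT40 Tdp1-/- cells complemented with human TDP1, 400 cells/well, exposed to compounds plus 20 nM camptothecin for at least 48 h at 37 C; viability read as ATP content by CellTiter-Glo luminescence.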
Of the large screens only hits and unclear results are named; the others gave an inactive call. The call rests on the fitted dose curve; in most records, active means well fitted curve in the direction sought with a large enough effect; inconclusive means small, poorly fitted or top-dose-only effect, or another doubt; inactive means no such curve, though single readings can be large; an effect the other way counts as inactive or inconclusive.

CN(Cc1ccccc1)C(=O)c1ccccc1Br	none
C#CCOCCOCCOCCNc1nc(N2CCN(C(=O)CCCCCCCCCCNC(=O)Cn3cc(C[C@@H](C)O)nn3)CC2)nc(N2CCN(C(=O)CCCCCCCCCCNC(=O)[C@@H](CCSC)n3cc(CCO)nn3)CC2)n1	TDP1 cell noCPT 10µM, HT1080 IDH1KD tx 21µM, HT1080NT lethal inconclusive, TDP1 cell CPT inconclusive
COc1ccc(-c2cn(CCc3c[nH]c4ccccc34)nn2)cc1	TDP1 cell noCPT 10µM, HT1080 IDH1KD tx inconclusive, KB-V1 cytotox inconclusive, HT1080NT lethal inconclusive, TDP1 cell CPT 11µM
CCCCCn1c(CCCNC(=O)c2ccc(Cl)cc2)nc2ccccc21	TDP1 cell noCPT 16µM, KB-V1 cytotox inconclusive, KB-3-1 cytotox inconclusive, TDP1 cell CPT inconclusive (no result: HT1080 IDH1KD tx, HT1080NT lethal)
CC(=O)Nc1ccc(-c2ccnc3c2CC(C(=O)Nc2cccc(N(C)C)c2)O3)cc1 (stereo not given)	TDP1 cell noCPT 2.6µM, HT1080 IDH1KD tx 12µM, HT1080NT lethal inconclusive, TDP1 cell CPT 18µM
CCOC(=O)N1C(=O)NC(=O)C1c1ccc(Cl)cc1 (stereo not given)	KB-V1 cytotox inconclusive
O=C(COc1ccc2c(-c3ccccc3)cc(=O)oc2c1)N[C@H](Cc1c[nH]c2ccccc12)C(=O)O	none
OC(CSc1nnnn1-c1ccccc1)Cn1c2ccccc2c2ccccc21 (stereo not given)	TDP1 cell noCPT inconclusive, HT1080 IDH1KD tx inconclusive, KB-V1 cytotox 21µM, KB-3-1 cytotox inconclusive, TDP1 cell CPT inconclusive
COc1ccc(NC(=O)N2CCCC3(CCN(C(=O)c4ccc(OC)cc4)CC3)C2)cc1	none (no result: HT1080 IDH1KD tx, KB-V1 cytotox, HT1080NT lethal, KB-3-1 cytotox)
O=C(NCCc1ccccc1)c1ccc(-c2ccccc2C(F)(F)F)o1	TDP1 cell noCPT inconclusive, HT1080 IDH1KD tx inconclusive, HT1080NT lethal inconclusive, TDP1 cell CPT 9.2µM
COc1ccccc1-n1c(=S)[nH]c2c(sc(=S)n2-c2ccccc2C)c1=O	TDP1 cell noCPT inconclusive, KB-V1 cytotox inconclusive, TDP1 cell CPT inconclusive
Cc1cccc(C)c1NC(=O)/C(C#N)=C/c1cccs1	TDP1 cell noCPT inconclusive, TDP1 cell CPT 12µM
Cc1ccc(OCCNC(=O)c2ccc(NC(=O)CC3SC(N4CCCC4)=NC3=O)cc2)cc1 (stereo not given)	TDP1 cell noCPT inconclusive
CC1CCN(Cc2c(C(=O)N/N=C/c3ccc(C(C)(C)C)cc3)nnn2-c2nonc2N)CC1	TDP1 cell noCPT 13µM, KB-V1 cytotox inconclusive, HT1080NT lethal inconclusive, TDP1 cell CPT 13µM
CCOc1cc(/C=C2\CCCC(C(=O)C(F)(F)F)=C2O)ccc1O	TDP1 cell noCPT 23µM, HT1080 IDH1KD tx inconclusive, HT1080NT lethal inconclusive, TDP1 cell CPT 23µM
C=CCN(CC=C)C(=O)C1c2ccccc2Oc2ccccc21	TDP1 cell noCPT inconclusive, TDP1 cell CPT 26µM
CC(=O)c1c(C)[nH]c(C(=O)OCC(=O)Nc2ccc(Cl)cc2[N+](=O)[O-])c1C	TDP1 cell noCPT 1.84µM, KB-V1 cytotox inconclusive, HT1080NT lethal 18.4µM, TDP1 cell CPT 3.66µM
C=CC[C@H](CC(=O)NCCO)C(=O)NCCOC(=O)[C@@H](CC=C)CC(=O)OC(C)(C)C	none
COc1ccccc1OCCn1c(C(C)Oc2ccccc2)nc2ccccc21 (stereo not given)	TDP1 cell noCPT inconclusive, TDP1 cell CPT 26µM (no result: HT1080 IDH1KD tx, HT1080NT lethal)
CCOC(=O)c1c(NC(=O)/C=C/C(=O)O)sc(C)c1-c1ccc(C(C)(C)C)cc1	TDP1 cell noCPT 20.6µM, HT1080 IDH1KD tx 5.8µM, KB-V1 cytotox inconclusive, HT1080NT lethal 8.2µM, TDP1 cell CPT 13µM
COc1ccc(CCNC(=O)c2cc3c(=O)n4cccc(C)c4nc3n(CC3CCCO3)c2=N)cc1 (stereo not given)	TDP1 cell noCPT 10µM, TDP1 cell CPT 3.3µM
COCCNC(=O)CCn1c(=O)c2cc(OC)c(OC)cc2n(CC(=O)Nc2ccccc2OC)c1=O	none (no result: HT1080 IDH1KD tx, HT1080NT lethal)
CCOc1ccc(-c2nc(SCC(=O)NCCOC)c(-c3ccc(OC)c(OC)c3)[nH]2)cc1	TDP1 cell noCPT inconclusive (no result: HT1080 IDH1KD tx, HT1080NT lethal)
Cc1cccc(NS(=O)(=O)c2ccc3c(c2)CCN3C(=O)C2CCC2)c1	TDP1 cell noCPT 18µM, KB-V1 cytotox inconclusive, KB-3-1 cytotox inconclusive, TDP1 cell CPT 18µM (no result: HT1080 IDH1KD tx, HT1080NT lethal)
COc1ccc(N2C(=O)NC3CC2(C)Oc2ccc(Cl)cc23)cc1OC (stereo not given)	TDP1 cell noCPT inconclusive, KB-V1 cytotox inconclusive, KB-3-1 cytotox inconclusive, TDP1 cell CPT 23µM

Screening data as filed in PubChem BioAssay.
